These results are taken from PubChem BioAssay.

Structures are written as SMILES. Values without a mark were called inactive. No rule for the calls is given here.

Broadly, the inhibition is the change of the read-out against control, counted positive when it falls.

The target in this assay is Pantothenate synthetase (Mycobacterium tuberculosis (strain ATCC 25618 / H37Rv)) (UniProt P9WIL5). The assay is described as follows: Recombinant Mtb pantothenate synthetase (PanC) inhibitors, coupled enzyme, confirmatory (AID 375).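 Also: 0% = full reaction with vehicle and 100% = no enzyme background.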 To be noted: coupled enzyme assay; at 10 µM, hits give high values.
Pantothenate synthetase (Mycobacterium tuberculosis (strain ATCC 25618 / H37Rv)), sequence (P9WIL5 whole entry, looked up): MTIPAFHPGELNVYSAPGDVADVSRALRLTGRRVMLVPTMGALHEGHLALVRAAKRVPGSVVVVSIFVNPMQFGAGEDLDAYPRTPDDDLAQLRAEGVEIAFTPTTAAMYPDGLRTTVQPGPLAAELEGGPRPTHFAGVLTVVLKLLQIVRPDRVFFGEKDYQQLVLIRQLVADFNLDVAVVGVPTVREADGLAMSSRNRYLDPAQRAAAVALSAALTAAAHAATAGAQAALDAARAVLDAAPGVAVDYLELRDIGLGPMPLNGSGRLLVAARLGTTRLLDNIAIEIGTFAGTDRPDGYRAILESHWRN
For `Cc1ccc2c(c1)sc1ncc(NC(=O)c3ccccc3)c(=O)n12`, the inhibition is 2%.
With `CCCCCc1nnc(NC(=O)Cc2cccs2)s1`, the inhibition is 0%.
Under `COc1ccc(CCN(Cc2cc3cccc(C)c3[nH]c2=O)C(=O)N2CCCC2)cc1OC` stands 0%; under `O=C(COC(=O)C12CC3CC(CC(C3)C1)C2)NCc1ccco1`, 0%; under `Cc1cc(C)nc(NC2=NCC(=O)N2c2ccc(Cl)cc2)n1`, 0%.
For the compound `COC(=O)c1ccc2c(=O)n(CC3CCCO3)c(=S)[nH]c2c1` (stereo not given), the inhibition was 0%.
Under `Cc1nn(-c2ccc(F)cc2)c2sc(C(=O)OCC(=O)N3CCC(C)CC3)cc12` stands 0%.
Take `Cn1nnnc1SCC(=O)N1CCN(c2ccccc2)CC1`: the inhibition was 0%.
Under `COCC(=O)NC(c1ccccc1)c1ccccc1` stands 7%.
Under `Cc1ccc(-c2ccc(=O)n(CCC(=O)NCc3ccccn3)n2)cc1` stands 4%; under `CCOC(=O)c1cc(-c2nnc(-c3ccc(Oc4ccccc4)cc3)o2)c(C)nc1C`, 0%.
Under `CCCCOc1ccc(S(=O)(=O)n2c(C)nc3ccccc32)cc1` stands 0%; under `CCCS(=O)(=O)N1CCN(C(=O)CCC2CCCC2)CC1`, 0%; under `CC(NC(=O)c1noc2c1CCCCC2)c1ccccc1` (stereo not given), 0%.
`O=C(NCCN1CCOCC1)c1ccc(CS(=O)(=O)Cc2ccccc2F)o1`: the inhibition was 2%.
Under `Nc1ccc(Sc2nnnn2-c2ccccc2)c(Cl)c1` stands 6%; under `CC1CCCCC1NC(=O)Cn1ncc2ccccc21` (stereo not given), 0%.
For the compound `O=C(Cc1ccc(Br)cc1)N1CCCCCC1`, the inhibition was 1%.
Under `CC(=O)NC1CC2CCCC(C1)N2CC(=O)Nc1ccccc1` (stereo not given) stands 3%.
Under `CCOCCCNC(=O)c1ccc2c(c1)N(Cc1ccccc1)C(=O)CS2=O` (stereo not given) stands 0%; under `CCc1nc(SCc2cc(Cl)ccc2OC)n[nH]1`, 0%; under `COCCn1nnnc1C(C(C)C)N1CCN(C(=O)c2ccco2)CC1` (stereo not given), 0%.
Under `c1ccc2c(c1)nc(-c1ccncc1)n1nnnc21` stands 11%; under `CCc1ccc(C(=O)NC2CCCCC2)s1`, 0%; under `O=C1CCN(C(=O)c2ccccc2)C2CCCCC12` (stereo not given), 0%.
For `COc1ccc(COC(=O)c2n[nH]c3ccccc23)cc1F`, the inhibition is 0%.
Under `COc1cc(-c2noc(-c3cccc(Cl)c3)n2)cc(OC)c1OC` stands 0%; under `COc1ccc2cnn(-c3ccccc3)c(=O)c2c1OC`, 6%.
The figure for `CCc1nnc(NC(=O)C2Cc3ccccc3CN2S(=O)(=O)c2cccs2)s1` (stereo not given) is 1%.
Under `CCN(Cc1cc2cc(OC)ccc2[nH]c1=O)C(=O)c1ccncc1` stands 4%; under `CCN1CCN(C(=O)C2CCN(C(=O)c3cc4sccc4n3CC)CC2)CC1`, 14%.
Take `CCSc1nc(N)c(C#N)c(-c2ccccc2Cl)c1C#N`: the inhibition is 6%.
Under `C=CCn1c(SCC(=O)c2ccccc2)nnc1-c1ccc2c(c1)OCO2` stands 0%.
The figure for `Cc1ccc(-n2ncc3c(=O)n(CC(=O)NC4CCCCC4)cnc32)cc1C` is 12%.
The figure for `CCCCn1nnc(NC(=O)Cc2ccc(Cl)cc2)n1` is 0%; for `CC(=O)Nc1ccc(S(=O)(=O)NCC(C)NS(=O)(=O)c2ccc(NC(C)=O)cc2)cc1` (stereo not given) it is 2%; for `CCCCOC(=O)c1[nH]c2c(c1C)C(=O)CC(c1cc(OC)c(OC)c(OC)c1)C2` (stereo not given) it is 10%.
As for `Clc1cccc(Cl)c1COc1ccncc1`, the inhibition was 0%.
On to `O=C(NCC1COCCO1)C1CCN(S(=O)(=O)c2ccccc2)CC1` (stereo not given), for which the inhibition is 3%.
For `CCOC(=O)Cc1csc(NC(=O)CSc2nnc(-c3ccncc3)n2Cc2ccco2)n1`, the inhibition was 0%.
